The nature of test [1]: Nuclear factor erythroid 2-related factor 2/antioxidant responsive element (Nrf2/ARE) small molecule agonists: qHTS cell viability counter screen in human keratinocytes (AID 1919968; active = well fitted curve in the direction sought with a large enough effect in the repeat runs; an effect the other way counts as inactive or inconclusive; also: nearly all actives have a fitted effect of over 55% in size). The essentials: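 After a 5 h attachment period, ARE-reporter keratinocytes were dosed with compounds in DMSO and then cultured 23 h at 37 C. Cell viability came from CellTiter-Fluor signal read after a further 1 h.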
Background: qHTS replaces the single test concentration by a dilution series.

Test [2] is described as follows: Nuclear factor erythroid 2-related factor 2/antioxidant responsive element (Nrf2/ARE) small molecule agonists: luciferase reporter gene qHTS assay in human keratinocytes (AID 1919969). Also: nearly all actives have a fitted effect of over 35% in size.
For test [3], the target named is Gonadotropin-releasing hormone receptor (Homo sapiens) (UniProt P30968). Put plainly: Human gonadotropin-releasing hormone receptor (GnRHR) small molecule agonists, calcium flux assay in GnRHR-HEK293 cells (AID 1920063). Also: nearly all actives have a fitted effect of over 35% in size. The essentials:
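We seeded human GnRHR-expressing HEK293 cells for 18 hours, loaded them with calcium dye for an hour at 37 C, added test compounds, and recorded fluorescence intensity kinetically for three minutes.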
For orientation: A change in cytosolic calcium serves as a functional read-out for many receptors and channels.

The target in test [4] is KiSS-1 receptor (Homo sapiens) (UniProt Q969F8). Description: Human kisspeptin (KISS1R) small molecule agonists, calcium flux assay in KISS1R-HEK293 cells (AID 1920064; active = well fitted curve in the direction sought with a large enough effect in the repeat runs; an effect the other way counts as inactive or inconclusive). The essentials: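 Kinetic calcium assay, 1 s sampling over 3 min at Ex/Em 480/540, in HEK293 cells engineered with human KISS1R; compounds delivered in DMSO after 1 h dye loading.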
Chain of KiSS-1 receptor (Homo sapiens) (Q969F8 whole entry, looked up): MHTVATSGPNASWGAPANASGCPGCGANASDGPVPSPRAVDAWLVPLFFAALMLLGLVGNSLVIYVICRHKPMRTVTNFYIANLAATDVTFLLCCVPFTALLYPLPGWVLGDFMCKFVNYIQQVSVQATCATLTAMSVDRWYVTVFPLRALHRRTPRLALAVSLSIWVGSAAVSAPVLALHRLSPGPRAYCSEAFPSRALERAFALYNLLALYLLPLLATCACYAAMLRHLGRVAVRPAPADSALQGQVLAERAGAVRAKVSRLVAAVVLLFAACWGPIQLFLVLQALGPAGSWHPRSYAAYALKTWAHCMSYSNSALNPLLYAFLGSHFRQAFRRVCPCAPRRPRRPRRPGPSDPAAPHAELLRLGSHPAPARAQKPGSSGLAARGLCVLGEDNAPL
Test [5] can be described thus: G protein-coupled receptor (GPCR) small molecule agonists, calcium flux assay: HEK293 wild type cell line counter screen (AID 1920065). The essentials:
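Calcium-sensitive dye, loaded 1 h at 37 C into cells cultured 18 h, reports compound-evoked calcium release as fluorescence (Ex/Em 480/540), measured over 3 min. Agonist mode; 15-point titrations, triplicate.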

Test [6] is described as follows: p53 small molecule agonists, cell-based qHTS assay with human liver microsomes (AID 1963577). The method, boiled down:
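Compounds act here after metabolic activation: human liver microsomes and NADPH, both at 0.5 mg/mL final, were co-added to p53RE-bla cells. Incubation ran 16 h at 37 C, followed by LiveBLAzer detection.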

Test [7] is described as follows: p53 small molecule agonists, cell-based qHTS assay with rat liver microsomes: qHTS cell viability counter screen (AID 1963580). Also: nearly all actives have a fitted effect of over 45% in size. The method, boiled down:
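In HCT-116 cells carrying a p53 response element-bla reporter, compounds were metabolically activated in situ by rat liver microsomes with NADPH over 16 h. Cell ATP content then served as the cytotoxicity measure.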

The nature of test [8]: p53 small molecule agonists, cell-based qHTS assay: qHTS cell viability counter screen (AID 1963581). Also: nearly all actives have a fitted effect of over 45% in size. The essentials:
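Following 5 h attachment, HCT-116 p53RE-bla cells took up compound for 16 h at 37 C; the reporter was read with B/G FRET substrate (2 h RT), and viability then via CellTiter-Glo ATP luminescence.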

A short description of test [9]: p53 small molecule agonists, cell-based qHTS assay (AID 1963582; active = well fitted activation curve with a large enough effect in the signal ratio in the repeat runs, not every such curve was filed as active; the % refers to the signal ratio). The essentials:
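In this cell-based concentration-response screen, a p53 response element drives beta-lactamase; cells received DMSO-borne compounds after 5 h culture and were incubated a further 16 h before FRET substrate development.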

Test [10] has as its target 5-hydroxytryptamine receptor 2A (Homo sapiens) (UniProt P28223). Description: 5-hydroxytryptamine receptor 2A (HTR2A) small molecule agonists, cell-based qHTS assay (AID 1963587). Also: nearly all actives have a fitted effect of over 30% in size. The essentials: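 HTR2A-CHO cells, plated 18 h at 37 C/5% CO2, dye-loaded 1 h at 37 C; compounds in DMSO added by pin tool (agonist mode). Intracellular calcium flux read as kinetic fluorescence on FDSS over 2 min at 1 s intervals.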

The target of test [11] is Muscarinic acetylcholine receptor M1 (Homo sapiens) (UniProt P11229). Description: Cholinergic receptor muscarinic 1 (CHRM1) small molecule antagonists, cell-based qHTS assay (AID 1963588). Also: nearly all actives have a fitted effect of over 40% in size. Also: potency is read from the fitted curve at half-maximal effect. The essentials: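 CHRM1-CHO calcium-flux assay, antagonist mode. Cells were seeded 18 h, dye-loaded 1 h at 37 C and given compound for 5 min at RT, then acetylcholine was added at 50nM. FDSS fluorescence was read 3 min; 15 concentrations, three runs.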
Chain of Muscarinic acetylcholine receptor M1 (Homo sapiens) (P11229 whole entry, looked up): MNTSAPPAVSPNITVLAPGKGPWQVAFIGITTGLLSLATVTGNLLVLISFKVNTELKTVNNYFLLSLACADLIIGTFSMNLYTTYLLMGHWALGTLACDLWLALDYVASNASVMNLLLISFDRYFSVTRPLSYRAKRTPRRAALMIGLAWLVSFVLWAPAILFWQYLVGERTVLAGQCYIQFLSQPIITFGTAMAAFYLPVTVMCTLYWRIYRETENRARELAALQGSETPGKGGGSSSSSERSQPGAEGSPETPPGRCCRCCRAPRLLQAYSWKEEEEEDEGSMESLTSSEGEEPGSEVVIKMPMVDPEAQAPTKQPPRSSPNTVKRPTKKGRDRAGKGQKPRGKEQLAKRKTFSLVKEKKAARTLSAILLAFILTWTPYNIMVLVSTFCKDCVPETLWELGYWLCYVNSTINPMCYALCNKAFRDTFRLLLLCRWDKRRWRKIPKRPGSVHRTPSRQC

The target is the same in test [12]. Description: Cholinergic receptor muscarinic 1 (CHRM1) small molecule agonists, cell-based qHTS assay (AID 1963589). Also: nearly all actives have a fitted effect of over 35% in size. The essentials:
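Measures agonist-induced intracellular calcium rise. Stable human CHRM1 CHO line, 1 h dye load at 37 C, compounds from DMSO, kinetic fluorescence read.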

Test [13] in a line: cAMP Responsive Elements (CRE) small molecule agonists, cell-based qHTS assay (AID 1963590). The essentials: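 A CRE-responsive beta-lactamase reporter in HEK 293T cells was used. Treatment ran 3 h at 37 C; detection used LiveBLAzer B/G FRET substrate for 2 h at room temperature.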
Test [14] is described as follows: cAMP Responsive Elements (CRE) small molecule antagonists, cell-based qHTS assay (AID 1963591; active = well fitted inhibition curve with a large enough effect in the signal ratio in the repeat runs, not every such curve was filed as active; the % refers to the signal ratio). The method, boiled down:
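HEK293T cells carrying a CRE-driven beta-lactamase reporter receive compound and NKH477 (0.25 uM final) for 3 h. Fluorescence from LiveBLAzer B/G FRET substrate is read after 2 h at room temperature.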

For test [15], the target named is Beta-2 adrenergic receptor (Homo sapiens) (UniProt P07550). Description: Adrenergic beta2 receptor (ADRB2) small molecule antagonists, cell-based qHTS assay (AID 1963592). Also: series mostly up to about 92 µM; nearly all actives have a fitted effect of over 50% in size. The method, boiled down:
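Cells (CHO, stable ADRB2 overexpression) incubated 18-20hr at 37C; compounds added from DMSO; agonist mix (1nM isoproterenol, 100uM IBMX, 25uM Ro-20-1724) added; 0.5hr RT; d2-cAMP and anti-cAMP-cryptate added; 1hr RT; 665/615 nm read.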

The target in test [16] is D(2) dopamine receptor (Homo sapiens) (UniProt P14416). Put plainly: Dopamine D2 receptor (DRD2) small molecule agonists, cell-based qHTS assay (AID 1963594). Also: nearly all actives have a fitted effect of over 35% in size. Also: potency is read from the fitted curve at half-maximal effect. The method, boiled down:
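HEK293 cells stably expressing DRD2 were cultured 24 h at 37 C, then given Ro20-1724 (0.1 mM final) and compounds for 10 min at room temperature. NKH477 (200nM) was then added for 30 min. cAMP was read by HTRF.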

For test [17] the target is unchanged. Put plainly: Dopamine D2 receptor (DRD2) small molecule antagonists, cell-based qHTS assay (AID 1963595; active = well fitted inhibition curve with a large enough effect in the signal ratio in the repeat runs, with a control signal flat; the % refers to the signal ratio). The essentials:
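DRD2-HEK293; 0.1 mM Ro20-1724; cpd 10 min RT; NKH477 200 nM + quinpirole 12 nM, 30 min RT; HTRF cAMP (cAMP-d2/anti-cAMP cryptate), 665/620 nm ratio after 1 h.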

The nature of test [18]: p53 small molecule agonists, cell-based qHTS assay with human liver microsomes: qHTS cell viability counter screen (AID 1963579). Also: nearly all actives have a fitted effect of over 45% in size. The method, boiled down:
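Cells carrying the p53 response-element beta-lactamase reporter are treated for 16 h at 37 C with test compounds in the presence of human liver microsomes and NADPH (both 0.5 mg/mL final); ATP-based CellTiter-Glo luminescence then reports viability.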

Test [19] has as its target 5-hydroxytryptamine receptor 2A (Homo sapiens) (UniProt P28223). Description: 5-hydroxytryptamine receptor 2A (HTR2A) small molecule antagonists, cell-based qHTS assay (AID 1963586). Also: nearly all actives have a fitted effect of over 45% in size. The essentials:
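Antagonist-mode intracellular calcium assay: DOI (4 nM) added after 5 min compound pre-incubation at room temperature to dye-loaded HTR2A-CHO cells. Fluorescence followed for 3 min, sampled every second.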

The nature of test [20]: p53 small molecule agonists, cell-based qHTS assay with rat liver microsomes (AID 1963578). The method, boiled down: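 Read-out is beta-lactamase reporter fluorescence (LiveBLAzer, 2 h, room temperature, dark) in p53RE-bla cells treated 16 h at 37 C with compound, rat liver microsomes and NADPH, both 0.5 mg/mL final.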

SMILES strings stand for the structures. A number with no mark means an inactive call. Inconclusive results are not listed. Calls of active or inactive are those of the source. Unless noted, calls follow the shape of the full dose curve.

Chain of 5-hydroxytryptamine receptor 2A (Homo sapiens) (P28223 whole entry, looked up): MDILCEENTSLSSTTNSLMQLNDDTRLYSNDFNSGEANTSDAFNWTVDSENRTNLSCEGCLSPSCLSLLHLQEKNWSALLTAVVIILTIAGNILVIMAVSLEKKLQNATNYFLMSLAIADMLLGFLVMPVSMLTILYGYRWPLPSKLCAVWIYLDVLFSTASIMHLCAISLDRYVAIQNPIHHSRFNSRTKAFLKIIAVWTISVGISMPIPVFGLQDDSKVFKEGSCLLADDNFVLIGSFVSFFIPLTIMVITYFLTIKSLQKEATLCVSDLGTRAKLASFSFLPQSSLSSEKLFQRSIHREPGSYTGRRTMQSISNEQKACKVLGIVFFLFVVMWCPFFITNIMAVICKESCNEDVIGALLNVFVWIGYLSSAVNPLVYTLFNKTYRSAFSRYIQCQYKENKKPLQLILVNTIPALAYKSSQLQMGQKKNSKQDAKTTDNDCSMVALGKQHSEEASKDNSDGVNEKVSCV
Chain of D(2) dopamine receptor (Homo sapiens) (P14416 whole entry, looked up): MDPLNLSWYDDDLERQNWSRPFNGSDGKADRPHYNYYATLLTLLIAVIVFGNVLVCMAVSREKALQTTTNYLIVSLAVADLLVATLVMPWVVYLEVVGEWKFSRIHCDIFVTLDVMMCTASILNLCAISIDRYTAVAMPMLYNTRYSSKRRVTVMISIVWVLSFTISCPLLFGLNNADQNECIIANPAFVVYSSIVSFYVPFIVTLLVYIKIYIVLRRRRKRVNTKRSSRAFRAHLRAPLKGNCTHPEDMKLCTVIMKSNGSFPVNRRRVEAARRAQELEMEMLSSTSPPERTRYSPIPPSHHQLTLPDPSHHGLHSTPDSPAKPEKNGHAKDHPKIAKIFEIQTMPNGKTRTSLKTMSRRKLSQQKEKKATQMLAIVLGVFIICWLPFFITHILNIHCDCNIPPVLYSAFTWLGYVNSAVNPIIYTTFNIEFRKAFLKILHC
Chain of Gonadotropin-releasing hormone receptor (Homo sapiens) (P30968 whole entry, looked up): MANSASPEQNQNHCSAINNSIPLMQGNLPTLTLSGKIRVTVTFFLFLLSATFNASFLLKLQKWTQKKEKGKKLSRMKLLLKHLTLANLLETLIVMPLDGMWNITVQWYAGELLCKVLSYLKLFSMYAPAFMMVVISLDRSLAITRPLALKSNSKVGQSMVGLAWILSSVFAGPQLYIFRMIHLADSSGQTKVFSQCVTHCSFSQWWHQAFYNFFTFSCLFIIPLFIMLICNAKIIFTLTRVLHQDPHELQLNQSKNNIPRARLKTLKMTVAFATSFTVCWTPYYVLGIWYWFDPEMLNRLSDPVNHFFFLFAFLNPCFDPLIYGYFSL
Chain of Beta-2 adrenergic receptor (Homo sapiens) (P07550 whole entry, looked up): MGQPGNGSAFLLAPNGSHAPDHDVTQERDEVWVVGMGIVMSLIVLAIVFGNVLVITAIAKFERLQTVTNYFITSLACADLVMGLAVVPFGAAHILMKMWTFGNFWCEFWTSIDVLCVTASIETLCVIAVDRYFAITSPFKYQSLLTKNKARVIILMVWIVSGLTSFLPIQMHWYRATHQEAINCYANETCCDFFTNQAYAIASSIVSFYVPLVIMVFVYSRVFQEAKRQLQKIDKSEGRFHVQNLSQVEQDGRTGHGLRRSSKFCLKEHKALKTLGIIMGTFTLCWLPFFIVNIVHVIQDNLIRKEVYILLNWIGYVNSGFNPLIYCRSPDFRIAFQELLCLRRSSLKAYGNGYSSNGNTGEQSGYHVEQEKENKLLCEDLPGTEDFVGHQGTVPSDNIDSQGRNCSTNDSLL

As for `OC(c1ccccc1)(c1ccccc1)C1CCNCC1`, the Potency result in [1], in [2], in [3], in [4], in [5] and in [6] was “inactive” in each case. In addition, the Potency result in [7], in test [8], in [9], in test [10], in [12] and in test [13] was “inactive” in each case. The Potency entry in test [14], in [15], in [16] and in [17] was “inactive” each time. For the same compound, the Potency in test [11] was 4600 nM (active).
On to `C=CC[C@]1(O)CC[C@H]2[C@@H]3CCC4=CC(=O)CCC4=C3C=C[C@@]21C`, for which the Potency result in [1], in [2], in [3], in test [4], in test [5] and in [6] was “inactive” in each case. Besides, the Potency result in [18], in test [7], in test [9], in test [19], in [10] and in test [11] was “inactive” each time. Besides, the Potency result in test [12], in test [15] and in test [16] was “inactive” in each case.
As to `CC1=NNC(=O)N(/N=C/c2cccnc2)C1`, the Potency entry in [1], in [2], in test [3], in test [4], in test [5] and in [20] was “inactive” in each case. Further, the Potency result in [18], in test [7], in [8], in test [9], in test [19] and in test [10] was “inactive” in each case. Moreover, the Potency entry in test [11], in test [12], in test [13], in [14], in [15] and in test [16] was “inactive” in each case. The Potency entry in test [17] is “inactive”.
With `CCCCCCCC(=O)Cl`, the Potency result in test [1], in [2], in [3], in test [4], in test [5] and in [6] was “inactive” each time. The Potency result in [18], in [7], in test [19], in [10], in [11] and in test [12] was “inactive” throughout. Also, the Potency entry in test [14], in [15] and in test [17] was “inactive” each time. In addition, the Potency in test [16] was 1.7 nM (active).
With `CO/N=C(\C(=O)OC)c1ccccc1CO/N=C(\C)c1cccc(C(F)(F)F)c1`, the Potency entry in [1], in test [2], in [3], in [4], in [5] and in [6] was “inactive” throughout. In addition, the Potency result in test [18], in test [7], in [8], in test [19], in test [10] and in [11] was “inactive” throughout. Besides, the Potency entry in test [12], in test [14], in test [15] and in test [17] was “inactive” each time.
Turning to `CC(C)[C@H](C(=O)O[C@H](C#N)c1cccc(Oc2ccccc2)c1)c1ccc(Cl)cc1`, the Potency entry in [1], in test [2], in [3], in [4], in [5] and in [6] was “inactive” each time. Further, the Potency result in test [18], in [7], in test [8], in test [19], in [10] and in test [11] was “inactive” each time. For the same compound, the Potency entry in test [12], in test [15], in test [16] and in test [17] was “inactive” in each case.
Take `CC(=O)CCc1ccc2c(c1)OCO2`: the Potency result in test [1], in test [2], in test [3], in test [4], in test [5] and in test [6] was “inactive” throughout. Also, the Potency entry in [18], in test [8], in test [9], in [19], in test [10] and in test [11] was “inactive” each time. Also, the Potency entry in [12], in [13], in [14], in [15], in test [16] and in test [17] was “inactive” throughout.
Turning to `O=C(O)c1cc(I)cc(I)c1I`, the Potency entry in [1], in [2], in test [3], in test [4], in test [5] and in [20] was “inactive” throughout. Also, the Potency result in test [18], in [7], in [8], in [19], in test [10] and in [11] was “inactive” throughout. The Potency result in test [12], in test [15], in test [16] and in test [17] was “inactive” throughout.

The record behind these values is PubChem BioAssay (Tox21).
